From PubChem BioAssay
HTR2A ag: agonists of mouse serotonin 5-HT2A receptor (HTR2A); P35363; hit rate 0.66% among 360,000; activation, % at 7.6 µM; CHO-K1 mHTR2A beta-arrestin complementation, luminescence; percent of 30 µM serotonin response;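 active = activation above a run cutoff, the mean activation of all tested compounds plus 3 SD, cut at about 14% in these data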;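 note: 0% = plate median of compound wells and 100% = 30 µM serotonin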
V-ATPase pH: regulators of yeast V-ATPase proton transport; S. cerevisiae, pHLuorin cytosolic pH fluorescence; response, % at 10 µM; hit rate 0.37% among 350,000; AID 504577; in the data active = response mostly above about 7.3%, no sharp cut-off; inactive = mostly below about 5.4%; note: actives read high
GASC-1 inh: human JMJD2C demethylase inhibition. GST-JMJD2C(1-420) H3K9me3 demethylation, DELFIA europium. inhibition, % at 2.35 µM. hit rate 0.069% among 330,000. AID 2099;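 active = more than half of a compound's replicate wells show inhibition beyond 50%, single wells judged on their own value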;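 note: signal counts dimethyl H3K9 product captured on neutravidin plate; 0% = median of DMSO wells and 100% = 0.3 times that DMSO median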
Granule exo inh: blocks lytic granule exocytosis. inhibition, % at 10 µM. TALL-104 LAMP-1 surface exposure, flow cytometry; cells stimulated with thapsigargin and PMA. hit rate 0.66% among 360,000. AID 651702;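 active = inhibition above about 55%, limit read from the data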
MEX-5 binding: C. elegans MEX-5 TCR-2 RNA binding activity. hit rate 0.38% among 300,000. MEX-5/FITC-TCR2 RNA binding, fluorescence polarization; active compounds read low. AID 1832. activity score (negative = inhibition of binding), % at 10 µM;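 active = inhibition past about -25% in most replicates, and total fluorescence under double the plate's negative control median, limit read from the data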;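 note: 0% = DMSO and -100% = 5 µM competing unlabeled TCR2 RNA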
Target sequence (Q9XUB2 whole entry, looked up): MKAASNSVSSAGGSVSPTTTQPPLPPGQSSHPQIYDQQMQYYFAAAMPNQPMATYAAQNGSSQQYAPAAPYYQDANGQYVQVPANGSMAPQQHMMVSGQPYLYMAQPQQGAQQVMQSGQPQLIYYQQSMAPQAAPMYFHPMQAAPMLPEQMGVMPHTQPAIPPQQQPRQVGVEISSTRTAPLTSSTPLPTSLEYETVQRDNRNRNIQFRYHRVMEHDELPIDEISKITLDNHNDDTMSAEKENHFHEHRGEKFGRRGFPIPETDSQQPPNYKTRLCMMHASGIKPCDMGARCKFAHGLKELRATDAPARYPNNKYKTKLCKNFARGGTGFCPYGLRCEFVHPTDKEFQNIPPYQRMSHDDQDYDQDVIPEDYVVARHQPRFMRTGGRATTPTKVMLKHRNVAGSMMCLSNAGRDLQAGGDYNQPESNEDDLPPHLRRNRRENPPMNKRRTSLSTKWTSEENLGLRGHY
VLA-4 inh: inhibition in a human VLA-4 binding assay | hit rate 0.2% among 330,000 | VLA-4 expressing cells, ligand binding flow cytometry | inhibition, % (about 7 µM as worked out from the volumes in the protocol) | P13612; in the data active = inhibition above about 50%
Numbers without * were called inactive; i = inactive; ? = inconclusive; nt = no result shown. In the library only some 2.2% were active in any assay of this set; here they are far more common.

SMILES	HTR2A ag	V-ATPase pH	GASC-1 inh	Granule exo inh	MEX-5 binding	VLA-4 inh
CC(C)C(C)NC(=O)COC(=O)c1cccc(C(=O)OCC(=O)NC(C)C(C)C)n1 (centres undefined)	0	-1	-4	-4	-1	-5
CCCOc1ccccc1NC(=O)/C=C/c1ccc(OC)c(S(=O)(=O)N2CCOCC2)c1	2	2	nt	3	nt	nt
COc1ccccc1C(=O)NCCC(=O)Nc1cccc(S(=O)(=O)N2CCCC2)c1	1	1	26	-11	nt	-9
O=C(Nc1ccccn1)c1ccc([N+](=O)[O-])cc1Cl	0	8	-8	0	2	13
COc1ccc(NC(=O)C2CCCCN2N)cc1OCC(C)C (centres undefined)	-1	-1	80*	-3	0	-12
Cc1ccc(NC(=O)C2(C)CCN2CCc2ccccc2)cc1O (centres undefined)	-5	nt	nt	1	nt	nt
CCC1(C(=O)OC)NC(c2ccco2)C2C(=O)N(c3ccccc3)C(=O)C21 (centres undefined)	-2	15*	-5	1	-4	-3
CC(C)N(Cc1nnc(-c2ccccc2Cl)o1)C(=O)COc1cccc(Cl)c1	-3	1	nt	-3	nt	nt
CCOc1ccc(/C=C2\CCCc3c2nc2ccccc2c3C(=O)O)cc1OC	6	4	-6	17	?	5
Cc1c2ccccc2nc2c(F)c(NCCO)c(F)c(F)c12	-1	-5	1	-2	-31*	-68
Cc1nn(Cc2ccc(C(=O)N3CCN(C(=O)c4ccco4)CC3)o2)c(C)c1[N+](=O)[O-]	5	-1	10	-6	-2	-1
CC(C)CN(C(=O)CSc1nnc(-c2cccs2)n1N)c1c(N)n(Cc2ccccc2)c(=O)[nH]c1=O	1	3	1	-2	0	-8
COc1ccc(NC(=O)/C(C#N)=C/c2ncc([N+](=O)[O-])n2C)c(OC)c1	1	6	5	97*	2	-7
COc1ccccc1CNC(=O)C(=O)NCC1OCCCN1S(=O)(=O)c1cccs1 (centres undefined)	17*	1	-1	-1	2	-6
CN1CCN(C(CNC(=O)C(=O)NC2CCCC2)c2ccc(F)cc2)CC1 (centres undefined)	-1	-1	-35	-6	0	26
O=C1/C(=C/c2ccco2)CCc2ccccc21	-1	1	13	?	2	-1
Cc1ccsc1/C=N/NC(=O)CNC(=O)c1cccc([N+](=O)[O-])c1C	-2	0	-2	-3	1	56*
Cc1cc(C)c(S(=O)(=O)NCC23C=CC(O2)C2C(=O)N(c4ccccc4)C(=O)C23)c(C)c1 (centres undefined)	-4	2	3	77*	1	-15
CCN1CCN(CC(=O)Nc2ccc3c(c2)OCO3)C(=O)C1=O	23*	1	-3	0	1	-24
N#CC1=C(N)NC(=S)C(C(N)=O)C1c1ccc(Cl)cc1Cl (centres undefined)	-1	-71	5	99*	-2	25
CN(c1ccc(OCC(=O)OCC(=O)c2c(N)n(C)c(=O)n(C)c2=O)cc1)S(=O)(=O)c1ccc2ccccc2c1	3	11	9	69*	3	3
O=C(c1ccc(Cl)cc1)C1C2C(=O)N(c3ccccc3)C(=O)C2C2CCCN21 (centres undefined)	1	-1	-12	1	-29*	nt
CC(=O)Nc1cc(-c2ccc(C(=O)N3CCOCC3)cc2)cn2c(-c3cccc(C(F)(F)F)c3)cnc12	3	nt	nt	-7	nt	nt
CC(=O)CCc1oc2ccc([N+](=O)[O-])cc2c1-c1ccc(C)o1	-1	2	-4	11	-2	20
CN(C(=O)COC(=O)c1cnc(Cl)c(Cl)c1)C1CCS(=O)(=O)C1 (centres undefined)	-1	5	-2	-5	0	7
N#CC1=C(N)C2=C(N3CCCCC3)CCCC2C1(C#N)C#N (centres undefined)	-1	-1	15	2	-44*	5
N#C/C(=C\c1cccnc1)c1ccccc1[N+](=O)[O-]	3	-4	-8	4	-2	3
Cc1ccc(NC(=O)Cn2c(O)c(N=NS(=O)(=O)c3ccc(C)cc3)c3ccccc32)cc1	-3	1	-4	56*	1	-6
COc1ccc(N/C=C\C(=O)c2ccc(Br)cc2)cc1OC	-2	-2	-5	0	2	4
CCCCNC(=O)[C@]1(C)CCC[C@@]2(C)C3CC[C@@]4(C)C[C@]3(CCC21)CC4=O (some centres undefined)	3	4	2	-1	nt	19
